# Compound activity from PubChem BioAssay.
# HT1080-NT tox: kills 2HG-producing HT-1080-NT fibrosarcoma cells | Potency, µM (series often up to 46.1 µM), for inactives: top-dose activity, negative = less viability, usual class: cytotoxic | HT-1080-NT fibrosarcoma viability, CellTiter-Glo ATP luminescence, 48 h | 360,000 compounds, 1.6% hits;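 further: NT is the 2HG producing partner of a matched IDH1 knockdown line; 0% = DMSO-treated cells and -100% = media-only wells without cells; nearly all actives have a fitted effect of over 55% in size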
#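 HT-1080-NT fibrosarcoma cells (2HG-overproducing), 750 cells/well in RPMI with 5% FBS, dosed after 2 h and incubated 48 h at 37C. CellTiter-Glo luminescence normalized to DMSO and no-cell wells; concentration-response curves fitted and classed.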
# HT1080 IDH1KD tx: kills HT-1080 cells with IDH1 knockdown; HT-1080 IDH1 knockdown viability, ATP luminescence, 48 h; Potency, µM (top dose mostly 46.1 µM), for the others: at the top dose activity, negative = toxicity, usual class: cytotoxic; 360,000 compounds, 2% hits;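 further: 0% = DMSO wells and -100% = cell-free medium wells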
#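 CellTiter-Glo luminescence after 48 h compound exposure at 37 degrees C of IDH1-knockdown HT-1080 cells in 5% FBS RPMI. %Activity scaled between DMSO wells and cell-free media wells, with curves fitted and assigned curve classes.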
# KB-V1 MDR tox: KB-V1 MDR subline cytotoxicity | KB-V1 MDR cells viability, CellTiter-Glo, 72 h | Potency, µM (titrated, usually from 46.1 µM), most hits filed as cytotoxic | 400,000 compounds, 3.4% hits; further: on the % scale 0 is the no-effect control and ±100 the full control effect; nearly all actives have a fitted effect of over 60% in size
#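 Cytotoxicity via CellTiter-Glo luminescence after 72 h compound exposure at 37 degrees C. Cells: drug-selected KB-V1 line, DMEM phenol-red free plus 10% FBS. Compounds tested at multiple concentrations; normalized data fitted to concentration-effect curves.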
# SW480 rereplic: induces DNA re-replication in SW480 colon adenocarcinoma cells; SW480 DNA re-replication, Hoechst DNA content imaging, 48 h; Potency, µM (top dose mostly 46.1 µM), without a hit: at the highest dose re-replication activation, most hits filed as activators; 340,000 compounds, 1.8% hits; AID 624297; further: % of control where 0% means no effect; nearly all actives have a fitted effect of over 55% in size
#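 Compounds, transferred as 23 nL by pin tool, were incubated with cells for 48 hr; DNA content per nucleus was then quantified by Hoechst staining and fluorescence plate imaging.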
# KB-3-1 cytotox: KB-3-1 parental cell cytotoxicity. KB-3-1 viability, CellTiter-Glo ATP luminescence, 72 h. Potency, µM (series often up to 46.1 µM), actives largely listed as cytotoxic. 400,000 compounds, 1.4% hits. AID 1347075; further: on the % scale 0 is the no-effect control and ±100 the full control effect; nearly all actives have a fitted effect of over 60% in size
#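 Parental KB-3-1 adenocarcinoma cells in phenol-red-free DMEM with 10% FBS were pin-treated with compounds at several concentrations, incubated 72 h at 37 °C, and viability read by CellTiter-Glo luminescence; concentration-effect curves were fitted after normalization.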
# MCF10A rerep: induces DNA re-replication in MCF 10a normal breast cells | 350,000 compounds, 2.9% hits | MCF 10A DNA re-replication, Hoechst nuclear intensity, 48 h | Potency, µM (titrated, usually from 46.1 µM), for inactives: at the highest dose activity, positive = re-replication, most hits filed as activators; further: % of control where 0% means no effect; nearly all actives have a fitted effect of over 50% in size
# * hit, by the source's call; i = inactive; u = inconclusive; x = no result given; ! = not active in a repeat; [ ] = dose if it differs, or a comment. Most compounds without a hit are left out; they make up all but 7.9% or so of the library. The call rests on the fitted dose curve; in most records, active means well fitted curve in the direction sought with a large enough effect; inconclusive means small, poorly fitted or top-dose-only effect, or another doubt; inactive means no such curve, though single readings can be large; an effect the other way counts as inactive or inconclusive. Potency means the concentration at half of the fitted maximal effect.
SMILES,HT1080-NT tox,HT1080 IDH1KD tx,KB-V1 MDR tox,SW480 rereplic,KB-3-1 cytotox,MCF10A rerep
C[C@]12CCC3C(CCC4=CC(O)CC[C@@]43/C=N/O)C1(O)CCC2C1=CC(=O)OC1 (stereo partly specified),3.3µM*,0.82µM*,0.65µM*,3.7µM*,0.29µM*,u
O=C(CNC(=O)OCc1ccccc1)Nc1ccc(Br)cc1C(=O)c1ccccc1Cl,-29%,u,8.2µM*,7%,u,27%
C[C@]12CCC(=O)C[C@@H]1CC[C@@H]1[C@@H]2CC[C@]2(C)[C@@H](O)CC[C@@H]12,u,8%,16µM*,-33%,i,-36%
CCCCCCn1c(=O)c(C(=O)Nc2nc(CC(=O)OCC)cs2)c(O)c2ccccc21,2%,-6%,2.1µM*,-32%,u,u
CCOC(=O)C(NC(=O)C(Cc1ccc(N(CCCl)CCCl)cc1)NC(C)=O)C(C)C (stereo unspecified),20%,1%,i,-3%,i,-4%
CCCCN1C(=O)/C(=C/C=C/c2ccco2)C(=O)NC1=S,0%,12%,i,-6%,i,-8%
c1ccc(CNC2=NCCS2)cc1,8%,7%,i,-3%,i,-21%
CCC1(CC)C(=O)NC(=Nc2cccc(C(F)(F)F)c2)NC1=O,-2%,-4%,u,-2%,i,6%
O=C(CN1CC=C(c2ccccc2)CC1)NC(=O)NC1CCCCC1,0%,-7%,i,-22%[1.84 µM],i,21µM*
COc1ccc(OC)c(N=Cc2c(O)n(Cc3ccccc3)c(=S)[nH]c2=O)c1,7%,5%,i,29µM*,i,u
COc1ccc(CN2CCN(C(=O)Cc3ccccc3)CC2)cc1Br,6%,9%,i,u,i,14%
NC(=O)c1ccc(N)nc1,2.6µM*,4.6µM*,u,u,i,-34%
COC(=O)C1=C(c2cc3ccccc3o2)C[C@@H]2CC[C@H]1N2C(=O)N1CCCCC1,u,10µM*,u,12µM*,5.8µM*,u
CCCCOP(=O)(c1ccc(N(C)C)cc1)C(Nc1ccccc1)c1ccccc1 (stereo unspecified),-10%,-18%,3.7µM*,u,u,21µM*
Cc1cc(C)nc(N2CCCC(C(=O)Nc3nc4ccc(S(C)(=O)=O)cc4s3)C2)n1 (stereo unspecified),-25%,u,u,15%,u,-3%
CCCCCCn1c(=O)c(C(=O)Nc2ncccc2O)c(O)c2ccccc21,5%,-3%,u,-3%,7.3µM*,-7%
O=C(Nc1ccc(C(F)(F)F)cc1)c1cccn(Cc2ccc3c(c2)OC(F)(F)O3)c1=O,-13%,-4%,2.9µM*,-8%,8.2µM*,u
O=C(NC1CC1)c1cn(Cc2ccccc2)nc1-c1ccccc1,5%,0%,i,-49%,i,-28%
O=c1[nH]c(CN2CC=C(c3ccccc3)CC2)nc2scc(-c3ccccc3)c12,0%,-4%,u,-2%,u,18µM*
COC(=O)C1=C(c2ccccc2OCc2ccccc2)C[C@@H]2CC[C@H]1N2C(=O)NCCc1ccc(F)cc1,u,-24%,i,5.8µM*,u,11%
COc1ccc(CCNC2CCCCC2)cc1,11%,17%,i,-14%,i,0%
c1ccc(-c2[nH]c(-c3ccccc3)[n+](CC3CO3)c2-c2ccccc2)cc1 (stereo unspecified),-25%,-23%,u,x,u,13µM*
Cc1cc(NC(=O)COC(=O)c2c(C)nn(Cc3ccccc3Cl)c2C)no1,-29%,-20%,i,u,i,u
CCOC(=O)[C@]12Cc3cc(Cl)ccc3[C@H]1N(CC(=O)OC)C(=O)c1ccccc12,5.8µM*,7.3µM*,12µM*,x,3.7µM*,x
Nc1ccc2c3c(cccc13)CC2,-12%,-1%,i,16µM*,i,16µM*
SMILES,HT1080-NT tox,HT1080 IDH1KD tx,KB-V1 MDR tox,SW480 rereplic,KB-3-1 cytotox,MCF10A rerep
O=P(O)(O)COc1ccccc1O,2%,2%,i,4.6µM*,i,u
O=C(Cc1ccccc1)N1CCN(C/C=C/c2ccccc2)CC1,0%,1%,i,1%[9.22 µM],i,3%
CCC(CC)N1CCN(Cc2nc3ccccc3c(=O)n2-c2ccc(F)cc2)CC1,2%,1%,u,-23%,i,0.58µM*
COc1ccccc1OP(=O)(Nc1cccnc1)Oc1ccccc1OC,u,u,9.2µM*,0%,u,u
CN(C)CC1CSCCC1(O)c1ccccc1Cl (stereo unspecified),5%,7%,i,1%[9.22 µM],i,0%
Cc1ccc2c(c1)CC1(CN2C)C(=O)NC(=O)N(CCc2ccccc2)C1=O (stereo unspecified),-3%,-1%,i,-7%,i,7%
Cc1ccccc1C(O)(Cc1ccccc1)C1CN2CCC1CC2 (stereo unspecified),u,u,u,-8%[9.22 µM],10µM*,4%
CC(C)c1ccc(C(O)P(=O)(OCc2ccccc2)c2ccc(N(C)C)cc2)cc1 (stereo unspecified),-5%,-2%,i,2%,i,u
CCn1c(=O)oc2cc(NC(=O)CCl)ccc21,8.2µM*,5.2µM*,u,u,u,u
Cc1cc(C(=O)CN2CCCC2)c(C)n1-c1ccc(F)cc1,-2%,0%,i,18%,i,9%
CCN(CC)c1ccc(/C=C/[N+](=O)[O-])cc1,u,16µM*,u,u,u,u
CC1=CC(=C2C(=O)NC(=S)NC2=O)C=C(C(F)(F)F)N1Cc1ccccc1,1.8µM*,1.6µM*,12µM*,3.7µM*,2.6µM*,3.3µM*
COc1cc(NC(=O)c2cccc3c(-c4cccnc4)coc23)cc(OC)c1OC,u,-14%,7.3µM*,x,u,x
Oc1ccc(-[n+]2c(-c3ccccc3)cc(-c3ccccc3)cc2-c2ccccc2)cc1,12µM*,21µM*,i,-3%,i,u
Cc1cccc(NC(=O)CN2CCN(C(=O)COc3cccc(Br)c3)CC2)c1C,-1%,4%,i,-27%,i,-4%
Cc1cccc(-n2c(CN3C(=O)c4ccccc4C3=O)nc3ccccc3c2=O)n1,9%,8%,i,-15%,i,-6%
COc1cc2c(c(OC)c1OC)-c1ccc(O)cc1[C@@H](NC(C)=O)CC2,0.033µM*,0.016µM*,i,u,0.016µM*,u
S=C(NC1CCCCC1)N1CCC(c2cnc[nH]2)CC1,-5%,-9%,i,11%,i,-19%
